# Beta apoptosis – inhibitors of cytokine-induced beta cell apoptosis, primary screen, luminescence | INS-1E cytokine-induced death, ATP luminescence, 48 h; percent of positive-control rescue, neutral wells zero | protection from apoptosis, % (test concentration not listed) | hit rate 0.8% among 300,000 | AID 435005, 2010;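 active = Every replicate reaches about 75%, or at least half do and their mean reaches it too, limit read from the data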;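 note: 0% = cytokine-treated negative control wells and 100% = positive control rescue; higher means more ATP so stronger rescue from cytokine killing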
# Gli-Sufu antag – Gli-Sufu pathway antagonists, primary screen, luciferase luminescence, Sufu-KO-LIGHT cells, uHTS; Sufu-KO-LIGHT fibroblasts, Gli luciferase reporter luminescence; hit rate 0.74% among 340,000; inhibition, % at 5 µM;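 active = inhibition above about 55%, limit read from the data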;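 note: 0% = DMSO-treated cells and 100% = wells with medium but no cells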
# PAX8 reporter – inhibitors of PAX8-driven TPO luciferase reporter, primary screen, RMG-I cells, single concentration | SteadyGlo, 24 h | AID 652154, 2013 | hit rate 1.2% among 360,000 | inhibition, % at 12.6 µM;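 active = mean replicate inhibition at least 60% with every replicate also reaching 60%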;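 note: luciferase light reporting Pax8 driven TPO promoter activity; plate controls were median of neutral control wells for no effect and mitoxantrone controls for full effect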
# Shn3 3UTR inh – reduction of Shn3 3'UTR firefly luciferase signal, primary screen, Schnurri-3 inhibitor project, cell-based, Clone20 osteoblasts, set 2; Clone20 osteoblast Shn3 3'UTR firefly luciferase, 24 h; inhibition, % at 12.5 µM; hit rate 0.52% among 360,000;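 active = mean inhibition of at least 75% with every replicate also reaching 75%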;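 note: 0% = median of neutral control wells and 100% = pilot-screen positive control compound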
# Mdm2 MdmX PPI – inhibitors of human Mdm2-MdmX association, primary screen, cell-based, luminescence, split luciferase, SaOS-2, uHTS; Protein Mdm4 (Homo sapiens) + E3 ubiquitin-protein ligase Mdm2 (Homo sapiens), …; SaOS-2 split-luciferase Mdm2/MdmX complementation; inhibition, % at 8 µM; hit rate 3% among 330,000;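 active = inhibition of at least 50% at 8 µM in the primary screen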
# Target sequence (O15151 whole entry, looked up): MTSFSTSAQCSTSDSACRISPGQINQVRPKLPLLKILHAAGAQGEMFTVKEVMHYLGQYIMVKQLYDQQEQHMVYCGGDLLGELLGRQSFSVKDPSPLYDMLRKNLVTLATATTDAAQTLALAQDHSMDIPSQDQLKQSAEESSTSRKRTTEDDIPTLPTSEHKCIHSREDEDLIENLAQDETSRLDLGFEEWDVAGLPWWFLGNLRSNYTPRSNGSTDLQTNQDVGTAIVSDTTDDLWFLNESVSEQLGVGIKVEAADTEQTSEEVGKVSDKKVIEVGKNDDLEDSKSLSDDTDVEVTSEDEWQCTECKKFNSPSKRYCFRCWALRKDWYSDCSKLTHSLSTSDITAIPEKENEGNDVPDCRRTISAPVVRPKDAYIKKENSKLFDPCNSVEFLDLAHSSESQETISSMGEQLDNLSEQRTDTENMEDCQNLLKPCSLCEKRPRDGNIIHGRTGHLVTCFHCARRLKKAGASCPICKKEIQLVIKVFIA
# Target sequence (Q00987 whole entry, looked up): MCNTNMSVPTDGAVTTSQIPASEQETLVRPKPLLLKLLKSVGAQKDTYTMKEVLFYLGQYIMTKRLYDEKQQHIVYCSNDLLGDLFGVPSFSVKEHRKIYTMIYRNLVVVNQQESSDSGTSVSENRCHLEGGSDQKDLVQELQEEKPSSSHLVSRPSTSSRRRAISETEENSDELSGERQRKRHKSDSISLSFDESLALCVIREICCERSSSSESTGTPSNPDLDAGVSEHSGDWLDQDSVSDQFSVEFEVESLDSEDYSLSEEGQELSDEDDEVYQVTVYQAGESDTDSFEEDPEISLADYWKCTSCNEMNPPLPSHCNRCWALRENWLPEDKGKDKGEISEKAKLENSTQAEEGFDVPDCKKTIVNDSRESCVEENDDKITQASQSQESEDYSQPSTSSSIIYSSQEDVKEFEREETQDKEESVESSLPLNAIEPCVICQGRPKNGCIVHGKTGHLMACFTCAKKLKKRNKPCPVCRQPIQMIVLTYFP
# CSC inhib – cancer stem cell viability inhibitors, primary screen, luminescence | cancer stem cell-like cells viability | inhibition, % at 7.5 µM | hit rate 1.1% among 300,000; in the data active = inhibition above about 75%; tested in HMLE shEcad cells
# Mdm2 MdmX conf – Mdm2-MdmX complex disruptors, retested hits, confirmation, luminescence, single concentration; hit rate 55% among 10,000; Mdm2-MdmX binding, luminescent assay; inhibition, % at 8 µM; shares compounds with Mdm2 MdmX PPI; in the data active = inhibition above about 40%
# FLuc counter – full-length luciferase signal inhibition, confirmation, counter-screen for Mdm2/MdmX interaction inhibitor project, cell-based, single concentration, SaOS-2; AID 504607, 2011; shares compounds with Mdm2 MdmX PPI; SaOS-2 full-length luciferase counterscreen, luminescence; hit rate 77% among 6,200; inhibition, % at 8 µM;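 active = mean inhibition at 8 µM reaching about 37%, which flags the compound as non-specific, limit read from the data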;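 note: p53-null SaOS-2 cells with luciferase driven by a doxycycline-inducible promoter; compound on cells about two nights before reading with doxycycline added after day one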
# An asterisk follows results filed as active; ? = inconclusive; / = no result shown. Compounds with a hit are over-represented: about 4% of the library has one in this group of screens.
SMILES,Beta apoptosis,Gli-Sufu antag,PAX8 reporter,Shn3 3UTR inh,Mdm2 MdmX PPI,CSC inhib,Mdm2 MdmX conf,others
CN(C)c1ccc2c(c1)[C@H]1C[C@@H](CC(=O)NCc3ccc(Oc4ccccc4)cc3)O[C@@H](CO)[C@H]1O2,/,/,24.1,/,/,/,/,
COc1cc2c(ccc3cc(OC)c(OC)c(O)c32)cc1O,10.2,7.8,/,18.5,73.6*,-5.1,38.0,FLuc counter=31.4
CN(C)CCCNC(=O)C[C@H]1C[C@H](C(=O)N2CCOCC2)[C@@]2(CCC3CCCC3)c3[nH]c4cc(-c5ccco5)ccc4c3CCN2C1=O,/,-7.2,3.1,-6.6,94.9*,/,11.3,
COc1cc(NC(=O)CSc2nc(C3CC3)nc3ccccc23)cc(OC)c1,-8.6,-18.2,30.5,0.4,53.6*,-10.9,-19.1,
CCCN1CCC(N(CCc2ccccc2)Cc2ccccc2)CC1,8.1,29.2,1.1,-3.3,15.4,22.7,/,
Cc1c(C(=O)Nc2nonc2-c2ccc(F)cc2)oc2ccc(F)cc12,-1.5,-16.7,28.5,9.2,85.8*,?,76.5*,FLuc counter=52.0*
Cc1noc(C)c1NC(=O)N[C@H]1CC[C@@H](CC(=O)NCCCN(C)C)O[C@H]1CO,/,/,0.8,/,/,/,/,
Cc1[nH]c(SCC(=O)Nc2cc(C(N)=O)cc(C(N)=O)c2)nc1Cc1ccccc1,-0.5,-0.1,3.2,-3.2,31.3,-8.8,/,
C[C@@H]1CN([C@@H](C)CO)C(=O)c2cccc(NC(=O)Nc3ccc(F)cc3)c2O[C@@H]1CN(C)Cc1ccc(Oc2ccccc2)cc1,65.6,42.0,54.9,37.6,76.3*,/,22.0,
C[C@@H]1CCCCO[C@@H](CN(C)Cc2ccc(C(=O)Nc3ccccc3N)cc2)[C@@H](C)CN([C@H](C)CO)C(=O)c2cc(NS(=O)(=O)c3cn(C)cn3)ccc2O1,/,/,-8.1,/,/,/,/,
O=C(c1cccs1)N1CCN(c2cccc(Cl)c2)CC1,-3.4,-7.1,16.9,8.7,27.8,1.0,/,
COc1ccccc1NS(=O)(=O)c1ccc(-c2cc(C)no2)s1,21.4,-1.7,22.2,26.3,49.3,-2.2,/,
O=C(c1ccc([N+](=O)[O-])o1)N1CCN(c2nc3c(Cl)cccc3s2)CC1,/,26.2,20.2,38.2,56.5*,-5.9,42.7*,FLuc counter=64.5*
Cc1cc(C2CCCCC2)n(O)c(=O)c1,87.8*,14.4,73.3*,60.8,73.9*,104.8*,57.8*,FLuc counter=32.2
CO[C@H]1CN(C)C(=O)c2cc(NC(=O)C3CCC3)ccc2OC[C@@H](C)N(Cc2ccccn2)C[C@H]1C,/,/,-0.8,/,/,/,/,
CO[C@@H]1CN(C)C(=O)c2cc(NC(=O)NC3CCCCC3)ccc2OC[C@H](C)NC[C@@H]1C,/,/,2.1,/,/,/,/,
O=C(CSc1nnnn1C1CCCCC1)Nc1ccccc1F,-0.7,-0.2,11.9,4.7,26.6,-6.1,/,
Cc1ccc(C(=O)O/N=C(\N)Cc2ccc([N+](=O)[O-])cc2)c(Cl)c1,-3.9,-3.1,-8.5,-24.9,90.5*,-0.5,60.2*,FLuc counter=43.4*
CCOc1ccc(Nc2c3ccccc3nc3ccccc23)cc1,78.7*,32.6,1.2,62.7,70.6*,56.4,44.7*,FLuc counter=59.2*
Oc1ccccc1C(Nc1nccs1)c1ccc2cccnc2c1O (stereo unspecified),87.0*,8.2,58.7,93.1*,64.0*,137.7*,78.2*,FLuc counter=48.2*
COc1ccc(S(=O)(=O)N2CCCCC2)cc1NC(=O)Cc1c[nH]c2ccccc12,10.9,2.1,17.8,11.2,-20.5,/,/,
CCN1CCN(c2cc(C(C)(C)C)nc3c(-c4ccccc4)c(C)nn23)CC1,64.2,9.2,/,-10.0,53.9*,139.8*,52.6*,FLuc counter=66.6*
C=CC[C@@H](CC(=O)N(CCO)Cc1ccccc1)C(=O)NC[C@H](OC(=O)[C@@H](CC=C)Cc1ccc(F)cc1)c1ccccc1,3.9,11.0,83.6*,17.9,85.4*,29.6,70.6*,FLuc counter=49.0*
C[C@@H]1CN([C@H](C)CO)C(=O)c2cc(NC(=O)Nc3ccc(F)cc3)ccc2O[C@H]1CN(C)Cc1ccccc1,/,/,4.9,/,/,/,/,
COc1cccc(/C=C2/SC(=S)N(CCC(=O)N3CCOCC3)C2=O)c1,-58.9,21.2,17.3,-100.7,53.5*,/,15.4,
SMILES,Beta apoptosis,Gli-Sufu antag,PAX8 reporter,Shn3 3UTR inh,Mdm2 MdmX PPI,CSC inhib,Mdm2 MdmX conf,others
Cc1cc(NCc2ccccn2)n2nc(C)c(-c3ccc(Cl)cc3)c2n1,38.7,-16.2,24.9,64.0,61.2*,76.7*,20.9,
Cn1nnnc1Sc1ncnc2scc(-c3ccc[nH]3)c12,-61.1,23.5,99.1*,70.9,69.4*,41.5,46.8*,FLuc counter=29.2
Cc1ccccc1-c1ccc(C2[C@@H]3CN(C(=O)Cc4ccncc4)C[C@H]2N3)cc1 (stereo partly specified),/,/,-9.4,/,/,/,/,
COc1ccc(Cl)cc1C(=O)NCCN(C)C,-2.7,-21.8,7.7,-5.3,24.1,-7.3,/,
c1ccc(C2CC(c3ccccc3)n3c(nc4ccccc43)N2)cc1 (stereo unspecified),3.6,6.4,15.4,-7.9,63.3*,-17.4,40.0*,FLuc counter=47.7*
Cc1noc(C)c1NC(=O)N(C)C[C@@H]1Oc2ccc(NC(=O)Nc3ccccc3)cc2CC(=O)N([C@@H](C)CO)C[C@H]1C,/,/,-26.0,/,/,/,/,
COc1ccc(C(=O)C=Cc2ccc3c(c2)OCO3)cc1OC,/,/,-13.7,15.4,/,/,/,
CN(C)CCCNC(=O)C[C@@H]1CC[C@H](NC(=O)Cc2cccnc2)[C@H](CO)O1,/,/,3.8,/,/,/,/,
COc1ccc(C2=NOC(C(=O)NCc3ccc(F)cc3)C2)cc1OC (stereo unspecified),20.6,44.3,/,5.6,44.2,60.6,/,
COc1ccc(/C=C2\CN(Cc3ccccc3)C/C(=C\c3ccc(OC)cc3OC)C2=O)c(OC)c1,9.1,10.7,92.9*,7.0,66.6*,12.7,60.5*,FLuc counter=63.2*
CCCNC(=O)N1[C@H](CNC(=O)CC)[C@@H](c2ccc(C3=CCCC3)cc2)[C@@H]1CO,/,/,-11.1,/,/,/,/,
CCCCC(=O)NC(c1cccs1)c1cc(Cl)c2cccnc2c1O (stereo unspecified),94.5*,22.1,?,24.4,84.7*,120.0*,75.3*,FLuc counter=28.5
CCCn1c(Nc2nc3ccccc3n2C)nc2ccccc21,111.0*,4.8,/,-20.8,89.5*,104.2*,100.2*,FLuc counter=53.0*
CO[C@H]1CN(C)C(=O)c2cc(NS(=O)(=O)CC(F)(F)F)ccc2OC[C@@H](C)N(Cc2cccnc2)C[C@H]1C,/,/,-4.4,/,/,/,/,
Cc1ccccc1-c1nc(CN2CCC(C(=O)NCCCN3CC(C)CC(C)C3)CC2)c(C)o1 (stereo unspecified),4.4,12.2,/,2.5,78.2*,2.5,95.2*,FLuc counter=25.7
O=C(C[C@@H]1CC[C@@H]2[C@H](COC[C@@H](O)CN2C(=O)Nc2ccccc2)O1)NCc1ccccc1F,/,/,-7.2,/,/,/,/,
